Test results taken from PubChem BioAssay (NCI).
Values joined by “and” are separate entries in the source; they are usually repeats but may differ in a detail not shown here. Equal entries are not always repeated. This is part of a sample that, as a whole, favours compounds with a hit. Of some 83,000 tested, about 20% had one in any assay.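 Plates (96-well) were seeded with cells, treated with compound at one concentration, and incubated for 48 hours before percent growth was determined.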 Active and inactive are the calls of the source.

What follows are molecules tested on CAKI-1 renal (assay: NCI-60 one-dose screen, 48 h (100 = growth as untreated, 0 = no growth, -100 = all killed)). Conditions: 10 µM.
Experimental: Growth inhibition of the CAKI-1 human tumor cell line is measured as a screen for anti-cancer activity. Cells are grown in 96 well plates and exposed to the test compound for 48 hours. Compounds are tested at a single concentration, which is 10^-5 M for most compounds. The reported endpoint is percent growth (GI% or GIPRCNT), where numbers from 0 - 100% represent growth inhibition, and numbers from -100% - 0 represent cell death. For example, a value of 40 represents 60% growth inhibition. A value of 0 means no net growth occurred over the course of the experiment. A value of -40 indicates 40% of cells at the beginning of the experiment died by the end of the experiment. A value of -100 means all cells are dead at the end of the experiment.
NCI-60 Human Tumor Cell Lines Screen was performed using the standard one-dose NCI protocol, which is described in more detail at https://dtp.cancer.gov/discovery_development/nci-60/default.htm.
Compounds with GIPRCNT values below 10 were considered active. Activity score was based on GIPRCNT using the following formula: […]
Score is 0 for GIPRCNT values of 100 or above, 50 for GIPRCNT values of 0, and 100 for GIPRCNT values of -100.
For `O=C(Nc1cccc(Br)c1)Oc1cccc2cccnc12`, the growth was 94.4% (inactive). `O=C(O)c1c(Cl)c(Cl)c(Cl)c(Cl)c1-c1c2cc(I)c(=O)c(I)c-2oc2c(I)c(O)c(I)cc12` was tested, and the growth was 107% (inactive) and 102% (inactive) and 90% (inactive).

Same assay, conditions: 10 µM unless noted
`Oc1c(Br)cc(Cl)cc1C(c1cc(Cl)cc(Br)c1O)C(Cl)(Cl)Cl` was tested, and the growth was 1.81% (active). With `C1=C(c2ccccc2)C(c2ccc(OCCN3CCCCC3)cc2)Oc2ccccc21` (stereo unspecified) the growth was 30% (inactive). With `C/C=C1\SC(=S)NC1=O` the growth was 99.3% (inactive). In the case of `CCCCCCCCCCCCCCCCN(CC)CC`, the growth is reported as -81.9% (active). In the case of `CCC(CC)COC(=O)c1ccc(O)c(O)c1`, the growth is reported as 40.6% (inactive). With `CN(C)c1ccc(N=Nc2cccc3ccccc23)cc1` the growth was 90.2% (inactive). `Cc1ccc2nc(-[n+]3cc4ccccc4cc3C)ccc2c1` was tested, and the growth was 103% (inactive). For `CCN(CC)CCOc1ccc(-c2nc3cc(Cl)ccc3s2)cc1`, the growth was 11.9% (inactive). For `CNc1ccc2c(c1)c1ccccc1n2C`, the growth was 98.9% (inactive). For `O=C(Nc1ccc(F)cc1)ON=C1CCCCC1`, the growth was 79.3% [100 µM] (inactive). In the case of `Nc1nc(N)c2c(ccc3c2ccn3Cc2cccc([N+](=O)[O-])c2)n1`, the growth is reported as -96.1% (active). With `O=C(/C=C\c1cc(Br)ccc1O)/C=C/c1cc(Br)ccc1O` the growth was -2.63% (active). For `Cc1cc2nc(CS)[nH]c2cc1C`, the growth was 43.9% (inactive). For `O=C(O)c1ccc2c3c(ncnc13)-c1ccccc1C2=O`, the growth was 111% (inactive). In the case of `Cc1cc(N)c2ccccc2[n+]1CCCCCCCCCC[n+]1c(C)cc(N)c2ccccc21`, the growth is reported as 30.9% (inactive) and 69.6% (inactive). `CCC1OC(OC)C=CC1=O` (stereo unspecified) was tested, and the growth was 113% (inactive). With `N#CSCc1ccc(Cl)c(CSC#N)c1` the growth was 22.5% (inactive). For `O=C1N[C@H]2[C@H](CS[C@H]2CCCCC(=O)N(CCP(c2ccccc2)c2ccccc2)CCP(c2ccccc2)c2ccccc2)N1`, the growth was 99.2% (inactive). `N[C@H](C(=O)O)[C@@H]1CC(Cl)=NO1` was tested, and the growth was 18.3% [20 µM] (inactive). In the case of `COC(=O)[C@@]12OC[C@]34[C@H]([C@@H](O)[C@@H]1O)[C@@]1(C)[C@H](O)C(=O)C=C(C)[C@@H]1C[C@H]3OC(=O)C(OC(C)=O)[C@@H]24` (stereo partly specified), the growth is reported as -35.9% (active). With `C[n+]1c(/C=C/c2ccc([N+](=O)[O-])cc2)ccc2ccccc21` the growth was 81.3% (inactive). With `Cc1ccnc2c1ccc1c(C)ccnc12` the growth was 16% (inactive). With `Cc1ccnc(NC(c2ccccc2)c2ccc3cccnc3c2O)c1` (stereo unspecified) the growth was 14.7% (inactive). In the case of `O=Nc1ccccc1N=O`, the growth is reported as 81.1% (inactive). For `N#CSCc1ccc(CSC#N)c(Cl)c1`, the growth was 41.7% (inactive). For `COc1cc(/C=C/C(C)=O)ccc1O`, the growth was 93.4% (inactive) and 115% (inactive). `CC1OC2CC(=O)OC2C2=C1C(=O)c1c(O)cccc1C2=O` (stereo unspecified) was tested, and the growth was -82.5% (active). `COc1cc(/C=C(/C)C[N+](=O)[O-])ccc1O` was tested, and the growth was 84.3% (inactive). In the case of `COc1ccc2nc3cc(Cl)ccc3c(NCCNc3c4ccc(Cl)cc4nc4ccc(OC)cc34)c2c1`, the growth is reported as -79.8% (active). For `Cn1c2ccccc2c2nnc(N/N=C/c3ccccn3)nc21`, the growth was -21.1% (active). `Cc1ccc(N=C=C(c2ccccc2)c2ccccc2)cc1` was tested, and the growth was 81.6% (inactive). `N#CSCC(=O)c1ccc(Cl)cc1` was tested, and the growth was 31.8% (inactive). In the case of `CC(=Nc1ccc(N(C)C)cc1)c1ccccc1`, the growth is reported as 79.8% (inactive). For `O=[N+]([O-])c1ccc(N=Nc2ccc(O)cc2O)cc1`, the growth was 56% (inactive). In the case of `O=C(/C=C\c1ccccc1)N1c2ccccc2CC1c1c[nH]c2ccccc12` (stereo unspecified), the growth is reported as 62.8% (inactive). `O=C1c2cccnc2-c2nccc3c2c1nc1cc(Br)ccc13` was tested, and the growth was -49.6% (active) and -90.7% (active). `N#CSCc1c(Cl)cccc1Cl` was tested, and the growth was 47.7% (inactive).

Same assay, conditions: 100 µM
`O=C(Nc1cccc(Br)c1)Oc1cccc2cccnc12` was tested, and the growth was 67.9% (inactive). For `O=C(O)c1c(Cl)c(Cl)c(Cl)c(Cl)c1-c1c2cc(I)c(=O)c(I)c-2oc2c(I)c(O)c(I)cc12`, the growth was 42.9% (inactive).
